Screens deposited in PubChem by National Center for Advancing Translational Sciences (NCATS).
PI5P4Ka inh – inhibitors of human PI5P4K alpha; PI5P4Kalpha enzyme, ADP-Glo luminescence, 60 min; active compounds read low; hit rate 1.2% among 330,000; P48426; max response, %; active means max response of -50% or lower; inconclusive means between -30% and -50%; inactive means -30% or higher; further: value at the top dose of about 77 µM; on the % scale 0 is the no-effect control and ±100 the full control effect
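PI5P4Kalpha ADP-Glo assay; 5 microM ATP final; 60 min RT reaction; HEPES pH 7.4/EGTA/CHAPS, 5% DMSO; controls lacking substrate or enzyme; luminescent end-point.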
LDHA block – LDHA (human) enzyme inhibition | purified LDHA, NADH/diaphorase-resazurin fluorescence; active compounds read low | activity change, % (values are at about 110 or 230 µM) | hit rate 0.15% among 480,000; in the data active means activity change below about -30%; inconclusive means mostly about -25% to -30%;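 further: plate controls were DMSO wells for no effect and wells without enzyme for full effect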
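LDH5 2 nM; NADH 0.06 mM, pyruvate 0.2 mM; 200 mM Tris pH 7.4, EDTA, Tween-20; 5 min RT. Detection: diaphorase 0.133 mg/mL + resazurin 37 µM, fluorescence ex540/em590 at 0 and 20 min; normalized to enzyme-free and DMSO wells.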
PI4K2A block – blocks human PI4K2A kinase activity | purified PI4K2A, ADP-Glo luminescence, 1 h; active compounds read low | Q9BTU6 | activity change, negative = inhibition, % at 76.9 µM | hit rate 0.13% among 420,000; in the data active means activity change below about -50%; inconclusive means mostly about -30% to -49%;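 further: -100% = wells without enzyme as full effect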
Target sequence (Q9BTU6 whole entry, looked up): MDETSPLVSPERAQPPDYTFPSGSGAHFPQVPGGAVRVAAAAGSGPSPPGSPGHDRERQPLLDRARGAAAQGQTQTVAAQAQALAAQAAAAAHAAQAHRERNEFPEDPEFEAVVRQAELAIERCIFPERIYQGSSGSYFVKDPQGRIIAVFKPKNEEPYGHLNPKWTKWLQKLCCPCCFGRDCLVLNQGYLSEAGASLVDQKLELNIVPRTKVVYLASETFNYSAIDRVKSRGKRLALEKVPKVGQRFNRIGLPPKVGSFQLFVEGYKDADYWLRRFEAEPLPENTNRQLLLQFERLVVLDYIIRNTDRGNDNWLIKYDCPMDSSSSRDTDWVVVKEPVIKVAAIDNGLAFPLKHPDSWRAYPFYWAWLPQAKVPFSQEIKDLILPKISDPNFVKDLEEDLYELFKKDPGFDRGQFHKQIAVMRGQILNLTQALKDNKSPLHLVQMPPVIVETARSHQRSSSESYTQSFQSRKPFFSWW
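Compounds are screened against recombinant PI4K2A using PI as substrate and ATP, the latter dispensed at 300 microM. Reactions run one hour at ambient temperature before ADP-Glo detection; full inhibition defined by wells lacking enzyme.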
DRD3 agonist – D3 dopamine receptor (human) agonism | P35462 | D3R DiscoveRx beta-arrestin cells, luminescence, 90 min | max activation, % | hit rate 0.58% among 410,000 | AID 652048; in the data active means max activation above about 30%; further: 0% is about no effect
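Agonist-mode cell screen: cells plated at 1500/well and incubated overnight at 37 °C, then exposed to library compounds for 90 min at 37 °C. Detection reagent was added for 30–60 min at room temperature, and luminescence was read.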
D3 antag – D3 dopamine receptor (human) antagonism. P35462. D3R cells, DiscoveRx beta-arrestin luminescence, antagonist mode; active compounds read low. max response, negative = inhibition, %. hit rate 2.5% among 360,000. AID 652054; in the data active means max response below about -50%; inconclusive means no clear call, values can overlap the other calls; further: on the % scale 0 is the no-effect control and ±100 the full control effect
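Cells plated overnight at 1500 cells/well, then exposed to library compounds with dopamine controls for 90 minutes at 37 degrees C. DiscoveRx reagent added for 30–60 minutes at room temperature; luminescence read, quantitative HTS format.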
An asterisk follows results filed as active; ? = inconclusive; . = no result shown. This is a sample that favours compounds with a hit; in the whole collection about 3.3% have one here.

SMILES	PI5P4Ka inh	LDHA block	PI4K2A block	DRD3 agonist	D3 antag
COc1ccccc1-c1nnc(NC(=O)c2ccc(S(=O)(=O)N(C)Cc3ccccc3)cc2)o1	-27	-1	3	4	-78*
CCCCCC(=O)N1C[C@@H](n2cc(-c3ccc(F)cc3)nn2)[C@H](O)C[C@@H]1c1ccc(C)cc1	13	-34*	-3	4	16
O=C(NCc1ccncc1)c1cc(=O)c2ccccc2o1	.	1	.	.	.
CCN1CCCC1CNC(=O)CCCc1nc2ccccc2[nH]1 (stereo not given)	.	3	.	.	.
O=C(NC1CCCCN(Cc2ccc(Cl)cc2)C1=O)c1ccc2ccccc2c1 (stereo not given)	.	.	-3	.	.
COc1cc(CNC(=O)c2cc(C3CC3)nc3onc(C)c23)ccc1OC(F)F	.	11	.	.	.
COCCCNCCOCCOc1ccc(C)cc1[N+](=O)[O-]	1	-20	10	-4	-54*
Cc1ccc(OCCN2CCN(C(=O)CCC(=O)Nc3nnc(C)s3)CC2)cc1	0	0	0	37*	-3
CCN1CCCC1CNC(=O)c1ccc2c(c1)N(Cc1ccccc1F)C(=O)c1ccccc1S2(=O)=O (stereo not given)	11	-8	-5	-13	13
CN(C)CCOc1cc(Cl)cc(Cl)c1	1	-2	-1	-12	-64*
O=C(CSc1nnc(-c2cccs2)n1-c1ccccc1)N1CCCc2ccccc21	.	2	-1	-2	-21
COc1ccc(-n2cnnc2SCc2cnc(-c3ccccc3)s2)cc1	-1	2	-4	-5	-56*
CCN1CCCC1CNC(=O)c1cc(S(N)(=O)=O)ccc1OC (stereo not given)	1	-7	2	.	-98*
Oc1ccccc1N=Nc1nc(-c2ccccc2)c(-c2ccccc2)[nH]1	-11	-2	-2	-37	-72*
O=C(NC1CC1)C1CCCN(c2ncnc3nc[nH]c23)C1 (stereo not given)	.	4	.	.	.
COc1ccc(NC(=O)Cc2ccc(Cl)c(Cl)c2)cn1	-2	-3	4	0	-5
COc1cccc(-c2cccc3c2NC(=O)C3(C)Cc2cccc(F)c2)c1 (stereo not given)	8	1	2	-11	-70*
Cc1ccc(S(=O)(=O)Nc2cc(C(=O)NCCN3CCCC3)ccc2N2CCCCC2)cc1	8	-5	-9	-26	-51*
O=C(N/N=C\c1cn(-c2ccccc2)nc1-c1ccccc1)c1ccc(Br)o1	-3	-8	0	1	61
CC1(C(=O)Nc2ccc3c(c2)OCCO3)CSCC(=O)N1CCCN1CCOCC1 (stereo not given)	-6	-3	-3	1	-12
CCc1cccc(NC(=S)N(CCCN2CCOCC2)C(C)c2cc3cccc(OC)c3o2)c1 (stereo not given)	11	-9	5	-12	-29
Cc1scc(C(=O)NNC(=S)NC(C)C)c1C	.	-2	.	.	.
O=C(c1cccc(Cl)c1)N1CCCC(c2nc3ccccc3o2)C1 (stereo not given)	.	-9	.	.	.
Cn1c(=O)c2c(-c3ccccc3)n(-c3cc([N+](=O)[O-])ccc3O)cc2n(C)c1=O	-28	9	2	-7	-51*
CCc1c(C)sc(NC(=O)Cc2ccc(Cl)c(Cl)c2)c1C#N	.	12	.	.	.
SMILES	PI5P4Ka inh	LDHA block	PI4K2A block	DRD3 agonist	D3 antag
CCOC(=O)[C@H]1[C@H]2COc3ccc(C)cc3[C@@H]2N2C(=O)c3ccc(C)cc3NC(=O)[C@@]12C	-14	0	4	-10	0
S=c1[nH]nc(-c2cccnc2)n1Cc1ccccc1	2	-2	-3	-7	-53*
Cc1ccc(-c2cc(-c3ccccc3)c(C#N)c(N)n2)o1	-58*	1	6	1	-12
O=C(Nc1ccc(OCc2ccccc2)cc1)C(Sc1ccccc1)c1ccccc1 (stereo not given)	.	-4	.	.	.
O=C(c1ccccc1)c1cc(Cl)ccc1N1C(=O)C=CC1=O	-66*	0	9	-28	-92*
CCOc1ccc(C(=O)O/N=C(\N)c2ccccn2)cc1	-79*	-3	-88*	-5	7
O=C(CSc1ccccn1)Nc1ccc(NC(=O)CSc2ccccn2)cc1	7	8	-6	5	5
COc1ccc(-c2ccc(OC)c([C@H]3[C@@H]4C=CCC[C@@]4(C)C(=O)N3Cc3ccccc3)c2)cc1OC	1	-2	2	-2	-2
Nc1nc(SCc2ccc(Cl)cc2Cl)nc2nc3c(cc12)CCCC3	-4	-4	8	-9	-57*
CCOc1ccc(OCCC(=O)N(CC)CC(=O)Nc2ccccc2OC)cc1	2	-1	1	31*	1
O=C(Cc1ccc(Cl)cc1Cl)Oc1ccccc1Cc1ccccc1	.	1	.	.	.
CCCCN(C(=O)c1cc(-c2ccco2)nc2ccccc12)c1c(N)n(CCCC)c(=O)[nH]c1=O	-57*	-12	-10	9	6
COc1ccc(Cc2nnc(NCCO)[nH]c2=O)cc1	-4	-1	2	33*	6
